Source: the supplement of paper PMC6555819

Assays:
Test in all cases: PBM binding z-score (relative to random genomic background probes); higher = stronger binding; sequences stand for … in GC…GCGATTGACAGCGTAGAATGAAGG
[1] = test system: FXR:RXRa (NR concentration 270 nM, RXRa partner concentration 90 nM)
How it was run: (§1)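 Random background probes are the reference for binding z-scores. These scores derive from regression-normalized fluorescence on custom Agilent 4×180K protein-binding microarrays incubated 1 h with ligand-free nuclear receptor dimers. Binding was detected with antibodies against each partner (one per run).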

[2] = test system: LXRa:RXRa (NR concentration 270 nM, RXRa partner concentration 90 nM)
How it was run: as §1

[3] = test system: LXRa homodimer (NR concentration 270 nM)
How it was run: as §1

[4] = test system: LXRb:RXRa (NR concentration 270 nM, RXRa partner concentration 90 nM)
How it was run: as §1

[5] = test system: LXRb homodimer (NR concentration 270 nM)
How it was run: as §1

[6] = test system: PPARa:RXRa (NR concentration 270 nM, RXRa partner concentration 90 nM)
How it was run: as §1

[7] = test system: PPARg:RXRa (NR concentration 180 nM, RXRa partner concentration 90 nM)
How it was run: as §1

[8] = test system: PPARg:RXRa 270nM:90nM, anti-RXR (NR concentration 270 nM, RXRa partner concentration 90 nM)
How it was run: as §1

[9] = test system: PPARg:RXRa 30nM:10nM, anti-RXR (NR concentration 30 nM, RXRa partner concentration 10 nM)
How it was run: as §1

[10] = test system: PPARg:RXRa 90nM:30nM, anti-RXR (NR concentration 90 nM, RXRa partner concentration 30 nM)
How it was run: as §1

[11] = test system: PPARg:RXRa DBDmut IVT, anti-RXR (DBD mutation: RXRa K156A/R161A, NR concentration 270 nM, RXRa partner concentration 90 nM)
How it was run: as §1

[12] = test system: PPARg:RXRa IVT, anti-PPARg (NR concentration 270 nM, RXRa partner concentration 90 nM)
How it was run: as §1

[13] = test system: PPARg DBDmut:RXRa IVT, anti-PPARg (DBD mutation: PPARg1 K132A/R137A, NR concentration 270 nM, RXRa partner concentration 90 nM)
How it was run: as §1

[14] = test system: PPARg DBDmut IVT, anti-PPARg (DBD mutation: PPARg1 K132A/R137A, NR concentration 270 nM)
How it was run: as §1

[15] = test system: PPARg homodimer (NR concentration 180 nM)
How it was run: as §1

[16] = test system: PXR:RXRa (NR concentration 270 nM, RXRa partner concentration 90 nM)
How it was run: as §1

[17] = test system: PXR homodimer (NR concentration 270 nM)
How it was run: as §1

[18] = test system: RARa:RXR (NR concentration 270 nM, RXRa partner concentration 90 nM)
How it was run: as §1

[19] = test system: RARa homodimer (NR concentration 270 nM)
How it was run: as §1

[20] = test system: RARb:RXRa (NR concentration 270 nM, RXRa partner concentration 90 nM)
How it was run: as §1

Sequence	PBM binding z-score [1]	PBM binding z-score [2]	PBM binding z-score [3]	PBM binding z-score [4]	PBM binding z-score [5]	PBM binding z-score [6]	PBM binding z-score [7]	PBM binding z-score [8]	PBM binding z-score [9]	PBM binding z-score [10]	PBM binding z-score [11]	PBM binding z-score [12]	PBM binding z-score [13]	PBM binding z-score [14]	PBM binding z-score [15]	PBM binding z-score [16]	PBM binding z-score [17]	PBM binding z-score [18]	PBM binding z-score [19]	PBM binding z-score [20]
ACTAGCAGGCCGAGTTTGGGTCACTCAAACAAAG	-0.115	-0.146	-0.389	0.653	-0.928	1.21	-0.2	-0.103	-0.644	-0.461	-0.462	0.793	-0.125	-0.727	-0.382	0.617	-0.458	1.21	-1.01	1.29
CGCACGAGGGCATGAGTTGATAGCAAATGCCGAT	0.564	0.295	-0.626	0.0671	-0.764	1.1	0.947	0.583	-0.123	0.22	1.88	1.02	-0.109	-0.507	0.288	0.438	-0.109	0.296	-0.714	2.09
TCATATAGGTAATACAGGTGAAAGTAGGCATCTA	0.885	1.45	0.55	1.22	0.295	2.15	2.26	2.62	3.8	3.24	3.97	3.61	1.94	1.73	1.39	0.952	0.772	1.07	1.69	0.613
CCTAGCAGGGCAGGGTCACTCAAGCATTTCGCTT	2.68	2.17	-0.361	2.12	-1.22	3.32	1.4	2.37	-0.0964	1.47	0.873	1.78	-1.54	-0.906	1.69	2.92	-0.402	3.98	-0.114	3
TTACCAAGTTGAAAGGTCGTTGATGCACGCCTTG	2.79	2.74	0.48	2.17	-0.00674	3.78	4.15	5.58	3.84	5.07	0.565	1.78	-0.471	0.0768	1.5	3.35	0.56	4.05	0.532	2.34
CTCGAAAGGACGGTTGAGGTGAGTATACGGATAA	0.507	-0.351	-0.439	-0.303	-0.832	0.0414	0.232	-0.0748	0.0534	-0.244	-0.361	-0.0316	0.142	0.0698	-0.218	0.0192	0.134	0.512	-0.448	0.634
CGTCCAAGGTCAGAGAGGTTAGTGAATGCCGAGT	5.32	3.46	0.378	2.89	-0.248	4.18	2.47	2.56	0.275	1.48	2.24	2.47	-0.113	-0.422	2.06	3.93	4.8	3.47	0.223	4.7
CTACCAAGGTGAACAAGGTCGTTAATTACTATTC	1.3	1.23	0.268	1.86	-0.284	2.61	1.07	1.5	0.266	1.15	2.2	2.78	0.73	0.27	1.17	2.76	1.14	2.57	0.262	2.11
CGAACTAGGTCATCCACGACAGTGAATACATTGA	4.92	2.48	0.634	2.23	0.18	4.92	8.03	6.61	4.01	5.93	7.98	8.15	5.88	5.31	2.72	1.59	0.311	2.59	0.664	3.87
CGAACTAGGTGAAGGACAGTGAATCTCCGCACGC	-0.222	-0.234	-0.52	-0.714	-1.01	2.1	3.52	3.2	0.549	2.14	7.22	6.69	0.351	1.02	-0.373	-0.343	-0.341	-0.0643	-0.232	0.792
CAAACTAGGTCAAAGGTCCAAGTCGAGCCAACCA	5.12	4.21	0.693	3.08	0.0587	6.27	12.8	10.1	12.4	12.2	8.79	8.36	1.57	1.19	3.75	3.24	0.0421	5.03	0.553	4.19
